Assay results reported in PubChem BioAssay (EPA / NIEHS).
Calls of active or inactive are those of the source. How the source made its calls: active means hit-call score of the fitted dose curve at least 0.9, where 1 is the maximum; inactive means score below 0.9.

What was measured:
[1] = read-out: Urokinase-type plasminogen activator receptor (uPAR), PLAUR (gene 5329); test: BSK_4H_uPAR: BioMAP Diversity Plus: 4H Assay for Urokinase-type plasminogen activator receptor (uPAR) Biomarker Activity (AID 2283030); details: primary human endothelial cells (HUVEC); actives raise or lower the signal
Procedure, shortened: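 Human umbilical vein endothelial cells in the 4H system, 24 h after chemical dosing. Cell-surface uPAR measured by ELISA, fitted in both directions versus DMSO; cytotoxicity checked by SRB total protein in parallel cultures.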

[2] = read-out: Vascular endothelial growth factor receptor 2 (Homo sapiens) (UniProt P35968); test: BSK_4H_VEGFRII: BioMAP Diversity Plus: 4H Assay for Vascular endothelial growth factor receptor 2 (VEGFR2) Biomarker Activity (AID 2283031); details: primary human endothelial cells (HUVEC); actives raise or lower the signal
Procedure, shortened: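 Primary human umbilical vein endothelial cells (4H system), 24 h exposure; cell-surface VEGFR2 measured by ELISA. Bidirectional fitting versus DMSO; cytotoxicity checked in parallel by SRB total-protein staining.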

[3] = read-out: Human Leukocyte Antigen - DR isotype (HLADR), HLA-DRA (gene 3122); test: BSK_BE3C_HLADR: BioMAP Diversity Plus: BE3C Assay for Human Leukocyte Antigen - DR isotype (HLADR) Biomarker Activity (AID 2283032); details: primary human bronchial epithelial cells; actives raise or lower the signal
Procedure, shortened: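 Cell-surface HLA-DR ELISA readout at 24 h after dosing in the BE3C primary human lung bronchial epithelial system; gain or loss of signal against DMSO, with parallel sulforhodamine B staining of total protein for overt cytotoxicity.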

[4] = read-out: Vascular cell adhesion molecule 1 (VCAM1), VCAM1 (gene 7412); test: BSK_4H_VCAM1: BioMAP Diversity Plus: 4H Assay for Vascular cell adhesion molecule 1 (VCAM1) Biomarker Activity (AID 2283033); details: primary human endothelial cells (HUVEC); actives raise or lower the signal;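 further: cell-surface VCAM-1 protein measured by ELISA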
Procedure, shortened: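 VCAM-1 ELISA read 24 h after chemical dosing of HUVEC in the BioMAP 4H system, with gain or loss of signal fitted relative to DMSO. Parallel SRB staining (560 nm) checked overt cytotoxicity.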

[5] = read-out: Interferon-gamma inducible Protein 10 (IP10), CXCL10 (gene 3627); test: BSK_BE3C_IP10: BioMAP Diversity Plus: BE3C Assay for Interferon-gamma inducible Protein 10 (IP10) Biomarker Activity (AID 2283034); details: primary human bronchial epithelial cells; actives raise or lower the signal
Procedure, shortened: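 IP-10 quantified by ELISA in human primary bronchial epithelial cell cultures at 24 hours post-dosing. Gain or loss of signal fitted relative to DMSO; parallel SRB staining assessed overt cytotoxicity.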

[6] = read-out: Transforming growth factor beta 1 (TGFb1), TGFB1 (gene 7040); test: BSK_BE3C_TGFb1: BioMAP Diversity Plus: BE3C Assay for Transforming growth factor beta 1 (TGFb1) Biomarker Activity (AID 2283036); details: primary human bronchial epithelial cells; actives raise or lower the signal
Procedure, shortened: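 ELISA readout of TGF-b1 from human lung bronchial epithelial primary cells, taken 24 h post-treatment. Gain or loss of signal fitted relative to DMSO baseline, with parallel SRB staining for overt cytotoxicity.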

[7] = read-out: Plasminogen activator inhibitor-1 (PAI1), SERPINE1 (gene 5054); test: BSK_BE3C_PAI1: BioMAP Diversity Plus: BE3C Assay for Plasminogen activator inhibitor-1 (PAI1) Biomarker Activity (AID 2283037); details: primary human bronchial epithelial cells; actives raise or lower the signal
Procedure, shortened: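 PAI-1 was measured by ELISA in human primary bronchial epithelial cultures 24 h after chemical dosing, with cytotoxicity checked by SRB total-protein staining in parallel cultures. Activity was fitted in both directions relative to DMSO.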

[8] = read-out: Urokinase-type plasminogen activator receptor (uPAR), PLAUR (gene 5329); test: BSK_BE3C_uPAR: BioMAP Diversity Plus: BE3C Assay for Urokinase-type plasminogen activator receptor (uPAR) Biomarker Activity (AID 2283039); details: primary human bronchial epithelial cells; actives raise or lower the signal;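 further: cells exposed to compound for one day before measurement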
Procedure, shortened: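 uPAR levels were measured by ELISA after 24 h compound treatment of primary human bronchial epithelial cells, fitted in both directions relative to DMSO. Parallel SRB staining served as the cytotoxicity read-out.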

[9] = read-out: Interleukin-6 (IL6), IL6 (gene 3569); test: BSK_CASM3C_IL6: BioMAP Diversity Plus: CASM3C Assay for Interleukin-6 (IL6) Biomarker Activity for (AID 2283040); details: primary human coronary artery smooth muscle cells; actives raise or lower the signal
[10] = read-out: Tissue plasminogen activator (tPA), PLAT (gene 5327); test: BSK_BE3C_tPA: BioMAP Diversity Plus: BE3C Assay for Tissue plasminogen activator (tPA) Biomarker Activity (AID 2283041); details: primary human bronchial epithelial cells; actives raise or lower the signal;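 further: tPA level quantified by ELISA one day after compound addition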
Procedure, shortened: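 tPA measured by ELISA 24 h after dosing human primary bronchial epithelial cells (BE3C system). Changes in either direction were fitted against DMSO. Parallel cultures were stained with SRB to flag overt cytotoxicity.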

[11] = read-out: Interleukin-8 (IL8), CXCL8 (gene 3576); test: BSK_CASM3C_IL8: BioMAP Diversity Plus: CASM3C Assay for Interleukin-8 (IL8) Biomarker Activity (AID 2283042); details: primary human coronary artery smooth muscle cells; actives raise or lower the signal;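 further: IL-8 protein level quantified by ELISA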
[12] = read-out: Human Leukocyte Antigen - DR isotype (HLADR), HLA-DRA (gene 3122); test: BSK_CASM3C_HLADR: BioMAP Diversity Plus: CASM3C Assay for Human Leukocyte Antigen - DR isotype (HLADR) Biomarker Activity (AID 2283043); details: primary human coronary artery smooth muscle cells; actives raise or lower the signal;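 further: cell-surface HLA-DR protein level quantified by ELISA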
[13] = read-out: Macrophage colony-stimulating factor (MCSF), CSF1 (gene 1435); test: BSK_CASM3C_MCSF: BioMAP Diversity Plus: CASM3C Assay for Macrophage colony-stimulating factor (MCSF) Biomarker Activity (AID 2283044); details: primary human coronary artery smooth muscle cells; actives raise or lower the signal;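 further: M-CSF protein amount quantified by ELISA after 24 h exposure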
[14] = read-out: Low-density lipoprotein receptor (LDLR), LDLR (gene 3949); test: BSK_CASM3C_LDLR: BioMAP Diversity Plus: CASM3C Assay for Low-density lipoprotein receptor (LDLR) Biomarker Activity (AID 2283045); details: primary human coronary artery smooth muscle cells; actives raise or lower the signal;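 further: LDLR protein level on the cell surface quantified by ELISA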
[15] = read-out: Monocyte Chemoattractant Protein-1 (MCP1), CCL2 (gene 6347); test: BSK_CASM3C_MCP1: BioMAP Diversity Plus: CASM3C Assay for Monocyte Chemoattractant Protein-1 (MCP1) Biomarker Activity (AID 2283046); details: primary human coronary artery smooth muscle cells; actives raise or lower the signal;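 further: MCP-1 level quantified by ELISA 24 h after dosing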
[16] = BSK_CASM3C_Proliferation: Cell Proliferation Assessment in the BioMAP Diversity Plus: CASM3C Assay (AID 2283047); details: primary human coronary artery smooth muscle cells;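 further: sulforhodamine B total protein stain as relative cell number at 560 nm; sub-confluent cells exposed 48 h before staining; fitted both ways against DMSO so gain or loss of cell number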
[17] = read-out: Monokine induced gamma interferon (MIG), CXCL9 (gene 4283); test: BSK_CASM3C_MIG: BioMAP Diversity Plus: CASM3C Assay for Monokine induced gamma interferon (MIG) Biomarker Activity (AID 2283048); details: primary human coronary artery smooth muscle cells; actives raise or lower the signal;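 further: MIG protein level measured by ELISA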
[18] = read-out: serum amyloid A (SAA), SAA1 (gene 6288); test: BSK_CASM3C_SAA: BioMAP Diversity Plus: CASM3C Assay for serum amyloid A (SAA) Biomarker Activity (AID 2283049); details: primary human coronary artery smooth muscle cells; actives raise or lower the signal;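 further: SAA protein level quantified by ELISA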
[19] = read-out: Monokine induced gamma interferon (MIG), CXCL9 (gene 4283); test: BSK_BE3C_MIG: BioMAP Diversity Plus: BE3C Assay for Monokine induced gamma interferon (MIG) Biomarker Activity (AID 2283035); details: primary human bronchial epithelial cells; actives raise or lower the signal
Procedure, shortened: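 ELISA quantified MIG after 24 h exposure of primary bronchial epithelial cultures, analysed in both directions relative to DMSO. Cytotoxicity tracked in parallel cultures by sulforhodamine B staining.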

[20] = read-out: urokinase plasminogen activator (uPA), PLAU (gene 5328); test: BSK_BE3C_uPA: BioMAP Diversity Plus: BE3C Assay for urokinase plasminogen activator (uPA) Biomarker Activity (AID 2283038); details: primary human bronchial epithelial cells; actives raise or lower the signal;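 further: uPA protein level quantified by ELISA in cell cultures; uPA read one day after compound addition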
Procedure, shortened: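 Primary human bronchial epithelial cells, uPA measured by ELISA 24 h after dosing. Bidirectional change relative to DMSO; cytotoxicity checked in parallel cultures by sulforhodamine B total-protein staining.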

Measured: AC50

COc1ccc(C(=CC(=O)N2CCOCC2)c2ccc(Cl)cc2)cc1OC
inactive: [1] | [2] | [3] | [4] | [5] | [6] | [7] | [8] | [9] | [10] | [11] | [12] | [14] | [16] | [17] | [18]
active: [13] 2.5 µM | [15] 6.65 µM

C#CC(C)(C)NC(=O)c1cc(Cl)cc(Cl)c1
inactive: [1] | [2] | [4] | [19] | [6] | [7] | [20] | [8] | [9] | [10] | [11] | [12] | [13] | [14] | [15] | [16] | [17] | [18]
active: [3] 4.39 µM | [5] 14.9 µM

CC(C)=CC1C(C(=O)OCN2C(=O)C3=C(CCCC3)C2=O)C1(C)C (configuration not stated)
inactive: [2] | [4] | [5] | [19] | [6] | [7] | [8] | [9] | [10] | [11] | [12] | [13] | [14] | [15] | [17] | [18]
active: [1] 8.64 µM | [3] 20 µM | [16] 20 µM

C[N+]1(C)CCCCC1
inactive: [1] | [2] | [3] | [4] | [19] | [7] | [8] | [9] | [10] | [11] | [12] | [13] | [14] | [15] | [16] | [17] | [18]
active: [6] 0.193 µM

CCC(=NOC/C=C/Cl)C1=C(O)CC(C2CCOCC2)CC1=O (configuration not stated)
inactive: [1] | [2] | [3] | [4] | [6] | [7] | [20] | [8] | [9] | [10] | [11] | [12] | [13] | [14] | [15] | [16] | [17] | [18]

O=c1ccc(=O)[nH][nH]1
inactive: [1] | [2] | [3] | [4] | [19] | [6] | [7] | [20] | [8] | [9] | [10] | [11] | [12] | [13] | [14] | [15] | [16] | [17] | [18]
